Results reported in the supplement of paper PMC12669032.
Unmarked numbers belong to inactive results.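 The calls were made as follows: active = AUC reduced over 20% with Padj below 0.05 in at least 2 of 3 replicates; inactive = otherwise.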

Columns and labels:
[1] = system: Roseburia intestinalis; experiment: growth AUC relative to DMSO control (median of replicates) (fraction); higher = more growth (less inhibition), active = hit call of the paper; details: 20 µM; 24 h
Summary of the method: (§1)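 In round-bottom 96-well plates sealed with pierced gas-permeable seals, gut bacterial monocultures in mGAM were grown anaerobically at 37 °C from OD600 0.05 with 20 µM compound (1% DMSO). OD600 readings were taken hourly for 24 h, and the minimum OD was set to 0. Area under the growth curve was then normalised to the plate median of solvent-only wells, or to row and column medians on the industrial chemical plate. The value given is the median of three biological replicates grown on separate days.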

[2] = system: Streptococcus salivarius; experiment: as above; details: 20 µM; 24 h
Summary of the method: as §1

Row | SMILES | growth AUC [1] | growth AUC [2]
1 | CCOc1cc(C(C)(C)C)ccc1C1COC(c2c(F)cccc2F)=N1 (stereo not given) | 0.948 | 1.02
2 | O=[N+]([O-])c1ccc(Oc2ccc(Cl)cc2Cl)cc1 | 0.967 | 0.981
3 | CCSC(=O)N1CCCCCC1 | 1 | 1.01
4 | CCOP(=O)(OCC)Oc1ccc([N+](=O)[O-])cc1 | 1.03 | 1.01
5 | CC(C)=CC1C(C(=O)OCc2coc(Cc3ccccc3)c2)C1(C)C (stereo not given) | 0.921 | 0.99
6 | CCOCCN(C(=O)CCl)C(=C(C)C)c1ccccc1 | 1.03 | 0.993
7 | CCOP(=O)(OCC)ON1C(=O)c2cccc3cccc(c23)C1=O | 0.9 | 1.03
8 | CC(C)=CC1C(C(=O)OCN2C(=O)C3=C(CCCC3)C2=O)C1(C)C (stereo not given) | 0.988 | 1.01
9 | COc1nc(C)nc(NC(=O)NS(=O)(=O)c2ccccc2Cl)n1 | 0.995 | 0.992
10 | CCc1cccc(CC)c1N(COC)C(=O)CCl | 0.988 | 0.981
11 | CCOP(=S)(OCC)SCCS(=O)(=O)CC | 0.971 | 0.994
12 | CCCSP(=S)(OCC)Oc1ccc(SC)cc1 (stereo not given) | 1.06 | 0.93
13 | CCCCCCCCCc1ccc(O)cc1 | 0.897 | 0.927
14 | Nc1ccc(Cc2ccc(N)c(Cl)c2)cc1Cl | 1.1 | 1.09
15 | CCCOCC(=Nc1ccc(Cl)cc1C(F)(F)F)n1ccnc1 | 0.805 | 0.982
16 | ClC1=C(Cl)[C@]2(Cl)C3CC=CC3[C@@]1(Cl)C2(Cl)Cl (stereo not given in full) | 1 | 1
17 | CCC(C)(CC)c1cc(NC(=O)c2c(OC)cccc2OC)on1 | 0.963 | 0.979
18 | COC(=O)C(C)Oc1ccc(Oc2ccc(Cl)cc2Cl)cc1 (stereo not given) | 0.984 | 0.984

Row | SMILES | growth AUC [1] | growth AUC [2]
19 | CCN(CC)C(=O)C(C)Oc1cccc2ccccc12 (stereo not given) | 1.08 | 0.959
20 | N#Cc1nn(-c2c(Cl)cc(C(F)(F)F)cc2Cl)c(N)c1S(=O)C(F)(F)F (stereo not given) | 0.914 | 0.811
21 | CCOP(=S)(Oc1ccc([N+](=O)[O-])cc1)c1ccccc1 (stereo not given) | 1.04 | 1.04
22 | Clc1cccc(C(Cl)(Cl)Cl)n1 | 1 | 0.959
23 | CCC(C)Nc1c([N+](=O)[O-])cc(C(C)(C)C)cc1[N+](=O)[O-] (stereo not given) | 0.927 | 1.04
24 | CCCOCCN(C(=O)CCl)c1c(CC)cccc1CC | 0.947 | 0.952
25 | O=S(=O)(c1ccc(O)cc1)c1ccc(O)cc1 | 1 | 1.04
26 | CN1CSC(=S)N(C)C1 | 1.03 | 0.983
27 | CCS(=O)(=O)c1nc2ccccn2c1S(=O)(=O)NC(=O)Nc1nc(OC)cc(OC)n1 | 1.01 | 1.03
28 | CCOP(=S)(OCC)Oc1ccc(=O)n(-c2ccccc2)n1 | 0.988 | 0.983
29 | CC(Oc1ccc(Oc2ccc(Cl)cc2Cl)cc1)C(=O)O (racemic) | 0.989 | 0.934
30 | ClC1=C(Cl)C2(Cl)C(CBr)CC1(Cl)C2(Cl)Cl (stereo not given) | 0.993 | 1.03
31 | CC(C)[C@@H](Nc1ccc(C(F)(F)F)cc1Cl)C(=O)OC(C#N)c1cccc(Oc2ccccc2)c1 (stereo not given in full) | 0.961 | 1.01
32 | CC(C)(C)C(O)C(Oc1ccc(Cl)cc1)n1cncn1 (stereo not given) | 1.03 | 1.03
33 | O=P(O)(O)CCCl | 1.03 | 1.04
34 | COC(=O)N(OC)c1ccccc1COc1ccn(-c2ccc(Cl)cc2)n1 | 0.945 | 0.928
35 | CCCSP(=S)(OCC)Oc1ccc(Cl)cc1Cl (stereo not given) | 1.08 | 0.973
